Laboratory results: the supplement of paper PMC10849652
About 8,800 targets were measured; listed, in parts, are those with a hit and a random draw of the rest. About 0.5% of all pairs of compound and target were hits.

Key:
Test in all cases: log2 fold change, soluble protein after heating vs DMSO (PISA); higher = thermal stabilisation; K562 lysate, 10 uM; active = over 0.2 and 3.5 SD of the protein, either way, in both replicates (recomputed)
erlotinib = compound: C#Cc1cccc(Nc2ncnc3cc(OCCOC)c(OCCOC)cc23)c1 [erlotinib]
How it was run: (§1)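 K562 pellets were dounce-homogenised in PBS pH 7.4 containing 1 mM MgCl2, and the crude extract, at 1 mg/mL protein, was exposed to 10 μM compound for 30 min. Aliquots were heated for 3 min across 48°C-58°C, pooled, brought to 0.5% NP-40 at 4°C and spun at 21,000xg for 90 min, with the supernatant taken as soluble protein. TMTpro 16plex LC-MS/MS with equalised channel sums quantified that protein. Values are log-two fold changes in thermal stability relative to solvent controls, taken from duplicates.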

[1] = compound: C/C(=N\NC(=O)C1=CC(=CC=C1)S(=O)(=O)N2CCOCC2)/C3=C(C=CC(=C3)Cl)O
How it was run: as §1

[2] = compound: C1=CC(=CC=C1C2=NC3=C(N2)C=C(C=C3)C(=O)N)OC4=CC=C(C=C4)Cl
How it was run: as §1

[3] = compound: C1=CC2=C(C=CC(=C2)/C=C\3/C(=O)NC(=NCC4=CC=CS4)S3)N=C1
How it was run: as §1

[4] = compound: C1=CC2=NC=CN=C2C=C1/C=C/3\C(=O)NC(=O)S3
How it was run: as §1

[5] = compound: C1=CC=C(C=C1)C2=NC(=C(N2)C3=CC=NC=C3)C4=CC(=C(C=C4)Cl)O
How it was run: as §1

[6] = compound: C1=CC=C2C(=C1)C3=NNC4=CC=CC(=C43)C2=O
How it was run: as §1

[7] = compound: C1CCN(C1)C(=O)NC2=CC=CC(=C2)NC3=NC=C(C(=N3)NCCC4=CN=CN4)Br
How it was run: as §1

[8] = compound: C1CN(CCC1(CC2=CC=C(C=C2)Cl)N)C3=NC=NC4=C3C=CN4
How it was run: as §1

IRAK-1-4 Inhibitor I = compound: C1COCCN1CCN2C3=CC=CC=C3N=C2NC(=O)C4=CC(=CC=C4)[N+](=O)[O-] [IRAK-1-4 Inhibitor I]
How it was run: as §1

Measured: log2 fold change

MBTPS1 (UniProt Q14703)
inactive: erlotinib 0.033 | [1] -0.022 | [2] -0.044 | [3] -0.009 | [4] -0.053 | [5] 0.029 | [6] -0.014 | [7] -0.029 | [8] 0.131 | IRAK-1-4 Inhibitor I -0.026

KLHL12 isoform 2 (UniProt Q53G59)
inactive: erlotinib -0.051 | [1] 0.021 | [2] 0.004 | [3] 0.053 | [4] 0.165 | [5] -0.134 | [6] 0.04 | IRAK-1-4 Inhibitor I 0.046

LRPPRC (UniProt P42704)
inactive: erlotinib 0.04 | [1] 0.028 | [2] -0.02 | [3] 0.048 | [4] 0.067 | [5] -0.004 | [6] -0.017 | [7] -0.012 | [8] 0.006 | IRAK-1-4 Inhibitor I 0.006

MIPEP (UniProt Q99797)
inactive: erlotinib -0.048 | [1] -0.06 | [2] 0.005 | [3] 0.021 | [4] 0.019 | [5] -0.029 | [6] -0.008 | [7] 0.006 | [8] 0.005 | IRAK-1-4 Inhibitor I -0.004

LBR (UniProt Q14739)
inactive: erlotinib 0.03 | [1] 0.052 | [2] -0.066 | [3] -0.021 | [4] -0.081 | [5] -0.028 | [6] -0.08 | [7] -0.032 | [8] 0.005 | IRAK-1-4 Inhibitor I 0.028

METTL21A (UniProt Q8WXB1)
inactive: erlotinib -0.074 | [2] -0.011 | [4] 0.019 | [5] -0.027 | IRAK-1-4 Inhibitor I -0.04

LYN isoform 2 (UniProt P07948)
Chain of UniProt P07948 (P07948 whole entry, looked up): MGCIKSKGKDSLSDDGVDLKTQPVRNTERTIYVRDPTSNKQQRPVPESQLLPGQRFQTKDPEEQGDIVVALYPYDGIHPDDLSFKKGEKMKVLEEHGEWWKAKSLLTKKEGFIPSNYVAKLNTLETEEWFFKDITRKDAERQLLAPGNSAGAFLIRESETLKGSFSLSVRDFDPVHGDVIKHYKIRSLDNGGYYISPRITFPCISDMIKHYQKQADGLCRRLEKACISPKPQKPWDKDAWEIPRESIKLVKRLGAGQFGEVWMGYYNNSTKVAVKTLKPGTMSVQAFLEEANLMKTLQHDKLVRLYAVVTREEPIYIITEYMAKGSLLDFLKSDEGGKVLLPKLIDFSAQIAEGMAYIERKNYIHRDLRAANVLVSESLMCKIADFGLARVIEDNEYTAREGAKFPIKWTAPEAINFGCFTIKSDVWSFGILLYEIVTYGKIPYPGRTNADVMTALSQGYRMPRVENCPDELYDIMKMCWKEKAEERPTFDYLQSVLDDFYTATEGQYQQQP
inactive: erlotinib -0.161 | [2] -0.093 | [5] 0.132 | [7] -0.035 | [8] -0.385 | IRAK-1-4 Inhibitor I 0.493

MAN2B2 (UniProt Q9Y2E5)
inactive: erlotinib 0.006 | [2] -0.019 | [4] -0.003 | [5] -0.035 | [7] -0.01 | [8] 0.045 | IRAK-1-4 Inhibitor I 0.009

MPDZ (UniProt O75970)
inactive: erlotinib -0.017 | [1] -0.061 | [2] -0.095 | [3] -0.273 | [5] -0.091 | [6] 0.004 | [7] -0.099 | [8] 0.108 | IRAK-1-4 Inhibitor I 0.149

MDM1 (UniProt Q8TC05)
inactive: erlotinib -0.018 | [1] -0.105 | [2] -0.036 | [3] -0.066 | [5] -0.054 | [6] -0.041 | [7] -0.05 | [8] -0.075 | IRAK-1-4 Inhibitor I -0.043

KIF3C (UniProt O14782)
inactive: erlotinib 0.389 | [1] 0.05 | [2] -0.082 | [3] -0.116 | [5] 0.025 | [6] -0.117 | [7] 0.158 | [8] 0.146 | IRAK-1-4 Inhibitor I -0.023

MRPL27 (UniProt Q9P0M9)
inactive: erlotinib -0.072 | [2] 0.068 | [4] -0.019 | [5] 0.056 | [7] 0.023 | [8] 0.019 | IRAK-1-4 Inhibitor I -0.044

MED28 (UniProt Q9H204)
inactive: erlotinib 0.057 | [2] 0.039 | [5] 0.045 | IRAK-1-4 Inhibitor I -0.012

LRPPRC (UniProt H7C3W8)
inactive: [1] -0.13 | [3] -0.053 | [6] -0.3

MAP4K4 isoform 6 (UniProt O95819)
inactive: erlotinib 0.006 | [2] 0.156 | [4] 0.094 | [5] -0.061 | [7] 0.003 | [8] -0.078 | IRAK-1-4 Inhibitor I -0.049

MCUB (UniProt Q9NWR8)
inactive: erlotinib 0.048 | [2] -0.069 | [4] 0.209 | [5] 0.048 | IRAK-1-4 Inhibitor I -0.12

KRAS isoform 2 (UniProt P01116)
inactive: erlotinib -0.038 | [2] 0.087 | [5] -0.071 | [7] -0.044 | [8] 0.015 | IRAK-1-4 Inhibitor I 0.033

LRP1 (UniProt Q07954)
inactive: [1] 0.266 | [3] -0.092 | [6] -0.211 | [7] -0.196 | [8] -0.055

LIMK1 (UniProt P53667)
inactive: [1] 0.114 | [3] -0.088 | [4] 0.133 | [5] -0.002 | [6] 0.029 | [7] 0.068 | [8] -0.05 | IRAK-1-4 Inhibitor I 0.06

LRRC9 (UniProt Q6ZRR7)
inactive: [1] -0.037 | [3] 0.02 | [6] -0.01 | [7] -0.044 | [8] -0.07

LRRIQ1 (UniProt Q96JM4)
inactive: [1] 0.038 | [3] -0.003 | [5] 0.041 | [6] -0.003 | IRAK-1-4 Inhibitor I -0.083

MMS22L (UniProt Q6ZRQ5)
inactive: erlotinib 0.067 | [1] 0.032 | [2] 0 | [3] -0.093 | [4] 0.037 | [6] 0.064 | [7] 0.019 | [8] -0.021

MME (UniProt P08473)
Chain of UniProt P08473 (P08473 whole entry, looked up): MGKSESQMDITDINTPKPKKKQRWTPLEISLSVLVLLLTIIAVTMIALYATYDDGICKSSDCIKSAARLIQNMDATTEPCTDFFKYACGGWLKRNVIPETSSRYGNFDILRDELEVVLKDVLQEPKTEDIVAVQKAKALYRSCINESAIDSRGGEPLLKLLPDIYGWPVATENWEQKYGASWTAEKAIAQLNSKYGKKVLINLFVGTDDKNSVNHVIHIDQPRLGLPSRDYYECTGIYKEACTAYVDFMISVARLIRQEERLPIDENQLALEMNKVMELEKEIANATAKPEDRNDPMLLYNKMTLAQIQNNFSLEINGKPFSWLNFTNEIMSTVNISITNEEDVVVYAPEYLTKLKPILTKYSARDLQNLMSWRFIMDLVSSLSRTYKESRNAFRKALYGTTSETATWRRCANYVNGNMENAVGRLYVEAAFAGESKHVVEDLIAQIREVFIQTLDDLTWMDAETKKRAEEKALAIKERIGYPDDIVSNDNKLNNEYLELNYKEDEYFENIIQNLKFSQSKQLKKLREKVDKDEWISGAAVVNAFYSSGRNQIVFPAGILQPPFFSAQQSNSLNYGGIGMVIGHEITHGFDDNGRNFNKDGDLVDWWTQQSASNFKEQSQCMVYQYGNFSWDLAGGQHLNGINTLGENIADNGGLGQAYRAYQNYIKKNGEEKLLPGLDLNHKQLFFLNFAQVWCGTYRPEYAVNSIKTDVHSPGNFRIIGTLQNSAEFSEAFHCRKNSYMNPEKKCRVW
inactive: erlotinib 0 | [2] 0.052 | [4] -0.067 | [5] 0.011 | IRAK-1-4 Inhibitor I 0.095

LRIF1 (UniProt Q5T3J3)
inactive: erlotinib -0.015 | [1] 0.11 | [2] 0.046 | [5] 0 | [6] 0.1 | [7] -0.031 | [8] -0.009 | IRAK-1-4 Inhibitor I -0.02
active: [3] -0.301

MEX3A (UniProt A1L020)
inactive: [1] 0.108 | [3] -0.108 | [5] -0.007 | [6] -0.29 | IRAK-1-4 Inhibitor I 0.168

LY6E (UniProt Q16553)
Chain of UniProt Q16553 (Q16553 whole entry, looked up): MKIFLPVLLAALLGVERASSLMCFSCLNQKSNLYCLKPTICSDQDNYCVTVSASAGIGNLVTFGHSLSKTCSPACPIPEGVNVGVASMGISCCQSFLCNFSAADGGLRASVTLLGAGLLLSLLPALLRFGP
inactive: [1] -0.095 | [3] 0.049 | [4] -0.033 | [6] -0.27 | [7] -0.02 | [8] 0.025

MRPL30 isoform 2 (UniProt Q8TCC3)
inactive: erlotinib -0.004 | [2] -0.01 | [4] -0.037 | [5] -0.03 | [7] 0.067 | [8] 0.015 | IRAK-1-4 Inhibitor I 0.015

MAPKAP1 (UniProt Q9BPZ7)
inactive: erlotinib -0.091 | [2] -0.059 | [5] 0.062 | [7] 0.141 | [8] -0.181 | IRAK-1-4 Inhibitor I -0.19

LRRC7 (UniProt Q96NW7)
inactive: [1] 0.042 | [4] -0.108 | [5] 0.065 | [6] 0.038 | [7] 0.02 | [8] 0.067 | IRAK-1-4 Inhibitor I 0.048
active: [3] -0.493

LGALS3BP (UniProt Q08380)
Chain of UniProt Q08380 (Q08380 whole entry, looked up): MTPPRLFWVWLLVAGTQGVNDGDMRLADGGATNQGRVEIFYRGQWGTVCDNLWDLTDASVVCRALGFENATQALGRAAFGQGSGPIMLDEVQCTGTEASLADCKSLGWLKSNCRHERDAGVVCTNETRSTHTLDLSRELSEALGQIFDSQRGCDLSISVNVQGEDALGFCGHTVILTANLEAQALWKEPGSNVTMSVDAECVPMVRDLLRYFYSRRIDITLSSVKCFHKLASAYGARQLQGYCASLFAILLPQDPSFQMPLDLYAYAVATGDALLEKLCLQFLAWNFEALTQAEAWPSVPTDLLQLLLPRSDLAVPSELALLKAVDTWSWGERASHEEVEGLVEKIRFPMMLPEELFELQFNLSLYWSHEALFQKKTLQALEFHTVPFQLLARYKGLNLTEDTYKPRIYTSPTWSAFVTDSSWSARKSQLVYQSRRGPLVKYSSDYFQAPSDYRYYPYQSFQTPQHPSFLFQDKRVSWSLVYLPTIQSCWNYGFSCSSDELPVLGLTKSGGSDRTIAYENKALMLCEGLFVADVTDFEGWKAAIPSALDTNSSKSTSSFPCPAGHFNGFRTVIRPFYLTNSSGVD
inactive: erlotinib -0.154 | [1] 0.293 | [2] 0.064 | [3] 0.331 | [6] -0.203 | [7] 0.018 | [8] -0.171

MED25 isoform 3 (UniProt Q71SY5)
inactive: erlotinib 0.092 | [2] 0.01 | [4] -0.062 | [5] -0.006 | [7] 0.06 | [8] 0.073 | IRAK-1-4 Inhibitor I 0.073

MRPL22 (UniProt Q9NWU5)
active: erlotinib -0.424
inactive: [2] -0.074 | [5] 0.006 | IRAK-1-4 Inhibitor I -0.01

MEGF8 (UniProt Q7Z7M0)
Chain of UniProt Q7Z7M0 (Q7Z7M0 whole entry, looked up): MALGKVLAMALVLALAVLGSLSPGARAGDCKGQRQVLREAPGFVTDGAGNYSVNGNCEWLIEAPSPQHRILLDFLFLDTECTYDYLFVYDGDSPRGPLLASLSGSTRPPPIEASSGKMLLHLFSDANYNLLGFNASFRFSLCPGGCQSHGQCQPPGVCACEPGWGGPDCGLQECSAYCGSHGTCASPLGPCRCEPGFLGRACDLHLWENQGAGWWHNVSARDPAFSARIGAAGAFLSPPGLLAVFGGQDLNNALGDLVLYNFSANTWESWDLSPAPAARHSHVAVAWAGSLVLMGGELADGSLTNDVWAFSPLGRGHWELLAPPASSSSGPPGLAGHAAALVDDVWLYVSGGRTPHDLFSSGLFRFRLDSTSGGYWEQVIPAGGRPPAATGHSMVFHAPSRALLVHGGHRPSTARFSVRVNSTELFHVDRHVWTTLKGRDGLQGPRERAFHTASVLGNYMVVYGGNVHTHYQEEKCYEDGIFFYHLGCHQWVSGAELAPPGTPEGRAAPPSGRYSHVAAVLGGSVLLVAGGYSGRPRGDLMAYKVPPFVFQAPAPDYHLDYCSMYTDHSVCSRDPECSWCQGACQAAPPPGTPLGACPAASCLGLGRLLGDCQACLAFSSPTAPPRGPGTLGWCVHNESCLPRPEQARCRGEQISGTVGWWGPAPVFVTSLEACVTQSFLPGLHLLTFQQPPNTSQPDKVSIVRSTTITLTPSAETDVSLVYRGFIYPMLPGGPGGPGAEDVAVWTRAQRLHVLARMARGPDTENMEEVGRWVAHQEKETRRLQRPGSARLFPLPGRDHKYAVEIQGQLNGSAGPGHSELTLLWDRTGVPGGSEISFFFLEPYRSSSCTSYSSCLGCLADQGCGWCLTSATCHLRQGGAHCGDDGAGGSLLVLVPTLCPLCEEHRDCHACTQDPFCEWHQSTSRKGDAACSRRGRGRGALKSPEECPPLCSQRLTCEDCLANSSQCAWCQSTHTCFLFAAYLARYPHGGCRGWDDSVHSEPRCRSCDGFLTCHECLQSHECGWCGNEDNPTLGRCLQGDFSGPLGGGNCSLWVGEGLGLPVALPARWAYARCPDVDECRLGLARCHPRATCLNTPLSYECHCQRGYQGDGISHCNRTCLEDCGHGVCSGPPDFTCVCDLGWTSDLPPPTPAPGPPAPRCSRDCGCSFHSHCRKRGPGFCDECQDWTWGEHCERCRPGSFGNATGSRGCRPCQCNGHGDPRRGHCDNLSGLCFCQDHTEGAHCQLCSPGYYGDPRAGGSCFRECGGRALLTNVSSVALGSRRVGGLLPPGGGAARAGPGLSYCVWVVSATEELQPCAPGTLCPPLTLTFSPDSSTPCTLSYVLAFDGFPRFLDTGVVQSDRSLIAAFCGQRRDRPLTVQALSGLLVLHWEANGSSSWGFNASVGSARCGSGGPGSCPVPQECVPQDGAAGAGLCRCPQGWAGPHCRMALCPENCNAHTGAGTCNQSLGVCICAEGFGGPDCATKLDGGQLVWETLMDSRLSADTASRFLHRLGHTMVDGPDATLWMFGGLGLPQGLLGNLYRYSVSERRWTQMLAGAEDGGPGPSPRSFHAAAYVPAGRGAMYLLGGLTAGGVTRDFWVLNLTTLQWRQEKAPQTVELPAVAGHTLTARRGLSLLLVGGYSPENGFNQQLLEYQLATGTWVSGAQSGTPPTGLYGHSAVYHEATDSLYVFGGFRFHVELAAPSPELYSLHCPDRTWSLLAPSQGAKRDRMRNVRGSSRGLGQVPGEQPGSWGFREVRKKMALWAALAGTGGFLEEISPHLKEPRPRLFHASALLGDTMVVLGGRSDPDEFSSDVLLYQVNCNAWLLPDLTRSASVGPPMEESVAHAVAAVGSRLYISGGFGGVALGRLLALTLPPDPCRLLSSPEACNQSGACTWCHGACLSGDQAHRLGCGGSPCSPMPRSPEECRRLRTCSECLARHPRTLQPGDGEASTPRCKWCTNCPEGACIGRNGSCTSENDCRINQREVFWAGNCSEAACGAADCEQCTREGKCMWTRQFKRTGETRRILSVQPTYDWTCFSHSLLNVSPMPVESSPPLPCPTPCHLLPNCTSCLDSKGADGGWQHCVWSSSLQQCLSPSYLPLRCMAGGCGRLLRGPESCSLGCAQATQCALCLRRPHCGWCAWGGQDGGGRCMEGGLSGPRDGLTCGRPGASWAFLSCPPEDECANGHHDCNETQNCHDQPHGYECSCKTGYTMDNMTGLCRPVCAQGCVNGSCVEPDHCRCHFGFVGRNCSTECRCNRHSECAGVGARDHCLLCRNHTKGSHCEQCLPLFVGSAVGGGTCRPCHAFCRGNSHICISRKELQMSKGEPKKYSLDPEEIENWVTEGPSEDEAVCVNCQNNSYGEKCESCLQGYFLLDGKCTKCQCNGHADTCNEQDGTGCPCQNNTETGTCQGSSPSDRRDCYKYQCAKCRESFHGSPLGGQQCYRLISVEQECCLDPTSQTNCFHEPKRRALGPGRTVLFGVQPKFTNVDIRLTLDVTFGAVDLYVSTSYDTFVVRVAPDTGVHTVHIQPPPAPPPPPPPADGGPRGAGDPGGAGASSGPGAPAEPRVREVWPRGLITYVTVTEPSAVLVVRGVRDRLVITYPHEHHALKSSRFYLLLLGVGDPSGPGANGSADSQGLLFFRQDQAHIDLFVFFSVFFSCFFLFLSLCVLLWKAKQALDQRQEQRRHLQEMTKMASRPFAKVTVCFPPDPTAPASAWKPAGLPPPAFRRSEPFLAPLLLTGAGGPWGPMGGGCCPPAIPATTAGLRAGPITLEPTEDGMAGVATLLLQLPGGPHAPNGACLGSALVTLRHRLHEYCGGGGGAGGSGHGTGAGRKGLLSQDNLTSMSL
inactive: erlotinib 0.045 | [2] 0.016 | [4] 0.013 | [5] 0.075 | [7] -0.116 | [8] 0.071
active: IRAK-1-4 Inhibitor I -0.36

KMT2B (UniProt Q9UMN6)
inactive: erlotinib -0.494 | [2] -0.226 | [7] -0.028 | [8] -0.015

MAPK7 (UniProt Q13164)
inactive: erlotinib -0.1 | [2] 0.012 | [7] -0.057 | [8] 0.032

MRC2 (UniProt Q9UBG0)
inactive: erlotinib -0.225 | [2] 0.031 | [7] 0.011 | [8] 0.061

MAP3K6 (UniProt O95382)
inactive: [1] 0.05 | [3] 0.183 | [6] 0.487 | [7] 0.033 | [8] -0.008

KIF18B (UniProt Q86Y91)
inactive: [7] -0.117 | [8] 0.033

MARCHF6 (UniProt O60337)
inactive: erlotinib 0.004 | [1] 0.008 | [2] 0.101 | [3] 0.042 | [4] -0.202 | [6] -0.133 | [7] 0.047 | [8] -0.023

KIF21A (UniProt H0YI78)
inactive: erlotinib -0.064 | [2] 0.088 | [4] -0.015

KLC1 isoform 10 (UniProt Q07866)
inactive: erlotinib 0.071 | [2] -0.165 | [4] 0.122 | [7] 0.241 | [8] -0.337

LSM11 (UniProt P83369)
inactive: erlotinib 0.104 | [1] 0.262 | [2] 0.065 | [3] -0.056 | [6] -0.044 | [7] -0.029 | [8] -0.055

KRAS (UniProt P01116)
inactive: erlotinib -0.112 | [1] 0.033 | [2] 0.069 | [3] -0.052 | [5] -0.036 | [6] -0.041 | [7] -0.021 | [8] -0.008 | IRAK-1-4 Inhibitor I 0.007

LEPROT (UniProt O15243)
Chain of UniProt O15243 (O15243 whole entry, looked up): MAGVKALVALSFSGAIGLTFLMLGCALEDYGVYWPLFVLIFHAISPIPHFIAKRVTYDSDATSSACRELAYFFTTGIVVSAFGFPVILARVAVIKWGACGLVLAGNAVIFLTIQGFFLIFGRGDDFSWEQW
inactive: erlotinib 0.176 | [2] -0.116 | [4] -0.02 | [5] -0.064 | [7] 0.122 | [8] 0.045 | IRAK-1-4 Inhibitor I -0.036
